Drawing on PubChem BioAssay, this text covers growth inhibition, inhibition and outcome for 21 molecules.

Test [1] is described as follows: antimalarial activity against Dd2 strain (AID 2302;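 active = growth inhibition above 50% at the single 2 µM test dose, taken to imply half-maximal potency below 2 µM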;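 note: 0% = DMSO untreated growth and 100% = chloroquine plus artemisinin killed control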). To be noted: P. falciparum Dd2 in RBCs, LDH growth readout, 72 h; at 2 µM; hits give high values.
Test [2] is described as follows: HepG2 cytotoxicity, primary screen, cytotoxicity control for P. falciparum antimalarial project, cell-based, ATP luminescence (AID 2303;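 active = inhibition above 50%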;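 note: 0% = DMSO wells and 100% = digitonin-killed cells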). The settings on record: HepG2 viability, 24-48 h, at 10 µM, hits give high values.
For test [3], the target named is L-lactate dehydrogenase (Plasmodium falciparum (isolate CDC / Honduras)) (UniProt Q27743). In words: PfLDH activity inhibition – cell lysate, 3D7 strain, counter-screen for P. falciparum growth inhibition project (AID 2304).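 Note: 0% = vehicle and 100% = reference inhibitor.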 To be noted: P. falciparum 3D7 crude extract, LDH APAD/NBT absorbance; at 2 µM; hits give high values. (The purpose of a counterscreen is to sort out artefacts and off-target activity.)

Test [4] in a line: inhibition of 3D7 malaria parasite growth – strain 3D7 (AID 2306).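 Note: 0% = DMSO wells and 100% = chloroquine plus artemisinin control wells.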 To be noted: P. falciparum 3D7 erythrocytic growth, LDH absorbance, 72 h; at 2 µM; hits give high values.
Test [5] has as its target Calcium-dependent protein kinase 1 (Plasmodium falciparum (isolate 3D7)) (UniProt P62344). In words: PfCDPK1 kinase inhibitors, biochemical, TCAMS library (AID 1159585; cut-off not given, nearly all actives have IC50 up to about 0.98 µM;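 note: inhibitors leave more ATP so luminescence rises with inhibition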). The settings on record: recombinant PfCDPK1, Kinase-Glo ATP depletion luminescence.
Test [6] deals with Plasmodium falciparum protein kinase 6 (PK6, PF3D7_1337100) (UniProt Q8IDW1). Description: PfPK6 kinase inhibitors, biochemical, TCAMS library (AID 1159586). The settings on record: recombinant PfPK6, Kinase-Glo ATP depletion luminescence.
For test [7], the target named is Protein kinase 7 (PK7), Plasmodium falciparum 3D7 (PF3D7_0213400) (UniProt Q7YTF7). Description: inhibition of Plasmodium PK7 catalytic activity – biochemical, TCAMS antimalarial set, Kinase-Glo luminescence (AID 1159587). To be noted: recombinant PfPK7, Kinase-Glo ATP depletion luminescence. (In Kinase-Glo more light means more ATP remaining.)
Test [8] addresses Calcium-dependent protein kinase 4 (Plasmodium falciparum (isolate 3D7)) (UniProt Q8IBS5). In words: PfCDPK4 kinase inhibitors, biochemical, TCAMS library (AID 1159588; cut-off not given, nearly all actives have IC50 up to about 0.91 µM). The settings on record: recombinant PfCDPK4, Kinase-Glo ATP depletion luminescence.

Structures are written as SMILES. Unmarked numbers belong to inactive results. For part of these data: Potency and affinity values are given separately. Calls of active or inactive are those of the source. Unless noted, the rule behind the calls is not given here.

Chain of Protein kinase 7 (PK7), Plasmodium falciparum 3D7 (PF3D7_0213400) (Q7YTF7 1-343): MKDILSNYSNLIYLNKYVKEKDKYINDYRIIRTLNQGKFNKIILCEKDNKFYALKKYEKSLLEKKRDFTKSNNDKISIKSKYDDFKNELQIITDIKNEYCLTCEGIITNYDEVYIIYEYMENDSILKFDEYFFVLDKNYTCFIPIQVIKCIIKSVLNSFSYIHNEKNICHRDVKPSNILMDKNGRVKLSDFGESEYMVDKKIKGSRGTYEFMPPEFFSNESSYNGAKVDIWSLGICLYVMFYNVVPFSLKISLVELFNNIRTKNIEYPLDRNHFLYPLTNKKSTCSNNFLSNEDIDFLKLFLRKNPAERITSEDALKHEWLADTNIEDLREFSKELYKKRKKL
Chain of L-lactate dehydrogenase (Plasmodium falciparum (isolate CDC / Honduras)) (Q27743 whole entry, looked up): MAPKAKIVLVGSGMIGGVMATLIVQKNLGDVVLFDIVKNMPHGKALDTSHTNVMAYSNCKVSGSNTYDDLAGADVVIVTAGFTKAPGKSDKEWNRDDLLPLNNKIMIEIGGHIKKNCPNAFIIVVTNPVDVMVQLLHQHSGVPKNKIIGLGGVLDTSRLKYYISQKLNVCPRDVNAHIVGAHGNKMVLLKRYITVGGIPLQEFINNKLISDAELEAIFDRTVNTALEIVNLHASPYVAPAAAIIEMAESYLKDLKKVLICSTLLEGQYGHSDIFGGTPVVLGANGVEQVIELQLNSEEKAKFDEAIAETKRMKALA
Chain of Plasmodium falciparum protein kinase 6 (PK6, PF3D7_1337100) (Q8IDW1 1-305): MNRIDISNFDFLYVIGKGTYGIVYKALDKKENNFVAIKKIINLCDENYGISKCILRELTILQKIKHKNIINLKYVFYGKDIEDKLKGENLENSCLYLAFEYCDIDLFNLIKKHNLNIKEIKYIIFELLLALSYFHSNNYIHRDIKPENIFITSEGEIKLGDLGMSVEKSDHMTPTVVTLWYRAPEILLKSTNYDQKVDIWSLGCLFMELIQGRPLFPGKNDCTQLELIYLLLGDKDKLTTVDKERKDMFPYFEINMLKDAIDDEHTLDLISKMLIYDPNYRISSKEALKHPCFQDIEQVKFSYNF
Chain of Calcium-dependent protein kinase 1 (Plasmodium falciparum (isolate 3D7)) (P62344 whole entry, looked up): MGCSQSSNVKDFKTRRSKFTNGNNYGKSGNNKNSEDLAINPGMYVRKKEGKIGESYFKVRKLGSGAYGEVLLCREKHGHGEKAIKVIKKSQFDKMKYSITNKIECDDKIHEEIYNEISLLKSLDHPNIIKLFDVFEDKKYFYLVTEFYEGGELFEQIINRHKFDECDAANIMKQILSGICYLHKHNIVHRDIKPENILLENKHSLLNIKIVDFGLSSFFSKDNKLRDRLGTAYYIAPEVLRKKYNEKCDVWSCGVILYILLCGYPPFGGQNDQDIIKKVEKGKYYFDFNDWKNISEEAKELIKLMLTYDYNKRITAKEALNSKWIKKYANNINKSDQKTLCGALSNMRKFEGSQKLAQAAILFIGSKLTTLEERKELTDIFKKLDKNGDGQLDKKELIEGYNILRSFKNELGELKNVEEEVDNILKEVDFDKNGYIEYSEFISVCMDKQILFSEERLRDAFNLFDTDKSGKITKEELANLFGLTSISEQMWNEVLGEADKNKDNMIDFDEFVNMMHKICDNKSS
Chain of Calcium-dependent protein kinase 4 (Plasmodium falciparum (isolate 3D7)) (Q8IBS5 whole entry, looked up): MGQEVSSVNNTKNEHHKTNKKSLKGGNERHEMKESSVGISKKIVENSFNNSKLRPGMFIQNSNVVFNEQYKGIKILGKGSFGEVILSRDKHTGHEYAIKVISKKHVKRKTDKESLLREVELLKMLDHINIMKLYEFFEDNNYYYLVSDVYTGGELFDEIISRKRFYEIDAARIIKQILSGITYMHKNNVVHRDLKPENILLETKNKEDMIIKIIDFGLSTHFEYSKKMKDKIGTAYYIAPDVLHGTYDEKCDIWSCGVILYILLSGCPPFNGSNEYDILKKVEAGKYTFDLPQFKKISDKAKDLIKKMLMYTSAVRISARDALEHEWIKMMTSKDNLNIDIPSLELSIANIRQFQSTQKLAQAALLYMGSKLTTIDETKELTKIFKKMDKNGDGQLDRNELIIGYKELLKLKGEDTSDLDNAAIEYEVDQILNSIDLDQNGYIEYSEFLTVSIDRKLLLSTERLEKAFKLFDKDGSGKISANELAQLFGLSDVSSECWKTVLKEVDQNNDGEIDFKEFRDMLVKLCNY

One may read the inhibition as the relative decrease from the control value, in per cent. As to `O=C(Nc1ccccc1Cc1ccccc1)c1ccccc1C(F)(F)F`, the growth inhibition in test [1] is 85% (active); in test [4] it was 99% (active). In addition, the inhibition in test [2] was 0%; in test [3] it was 3%. Further, the outcome in test [5], in test [6], in test [7] and in test [8] was inactive.

Turning to `Cc1[nH]c2ccccc2c(=O)c1Br`, the growth inhibition is 84% (active) in test [1] and 94% (active) in test [4]. For the same molecule, the inhibition was 2% in test [2] and 3% in test [3]. The outcome in test [5], in test [6], in test [7] and in test [8] was inactive.

Regarding `COc1ccc(Nc2nccc(-c3ccc(NC(=O)c4cc5cc(F)ccc5[nH]4)cc3)n2)cc1`, the growth inhibition was 26% in test [1] and 91% (active) in test [4]. Besides, the inhibition in test [2] is 21%; in test [3], -2%. The result in test [5], in test [6], in test [7] and in test [8] was inactive.

In the case of `CNC(=O)c1ccc2nc(-c3ccc(-c4ccccc4)cc3)n(CC3CCN(CC4CCCC4)CC3)c2c1`, the growth inhibition was 36% in test [1] and 84% (active) in test [4]. Further, the inhibition in test [2] was 13%; in test [3] it was -6%. For the same molecule, the result in test [5], in test [6], in test [7] and in test [8] was inactive.

Take `O=S(=O)(c1cccc(Cl)c1F)N(CCC(O)(C(F)(F)F)C(F)(F)F)Cc1cccc(O)c1`: the growth inhibition is 86% (active) in test [1] and 100% (active) in test [4]. In addition, the values for the inhibition in test [2] and in test [3] were -5% and 0%, respectively. In addition, the result in test [5], in test [6], in test [7] and in test [8] was inactive.

On to `CN(C)CCOc1cc(NC(=O)Nc2ccc(-c3ccccc3)cc2Cl)ccc1I`, for which the growth inhibition in test [1] is 93% (active); in test [4], 102% (active). In addition, the values for the inhibition in test [2] and in test [3] were 25% and 3%, respectively. In addition, the result in test [5], in test [6], in test [7] and in test [8] was inactive.

`COc1ccc2nccc([C@@H](O)CN3CCC(NCc4cc5ccccc5[nH]4)CC3)c2n1`: the growth inhibition was 55% (active) in test [1] and 101% (active) in test [4]. The inhibition is 17% in test [2] and 3% in test [3]. Also, the result in test [5], in test [6], in test [7] and in test [8] was inactive.

On to `Cc1cc(=O)c2cc(-c3ccc(OC(F)(F)F)cc3)ccc2[nH]1`, for which the growth inhibition is 95% (active) in test [1] and 96% (active) in test [4]. Besides, the inhibition in test [2] was -3%; in test [3], 3%. Besides, the outcome in test [5], in test [6], in test [7] and in test [8] was inactive.

Regarding `CC1(C)N=C(N)N=C(N)N1OCCc1ccccc1`, the growth inhibition was 95% (active) in test [1] and 96% (active) in test [4]. Also, the inhibition in test [2] is 70% (active); in test [3] it was 2%. Moreover, the outcome in test [5], in test [6], in test [7] and in test [8] was inactive.

Take `CCCC(=O)c1cnc2cc(O)ccc2c1Nc1ccccc1C`: the growth inhibition in test [1] is 93% (active); in test [4], 99% (active). Moreover, the inhibition in test [2] was 14%; in test [3] it was -8%. Further, the result in test [5], in test [6], in test [7] and in test [8] was inactive.

Consider `N#Cc1cc(C(=O)c2cc(Br)ccc2O)cn(C2CCCCC2)c1=O`, for which the growth inhibition is 9% in test [1] and 89% (active) in test [4]. The inhibition in test [2] and in test [3] was 3% throughout. The outcome in test [5], in test [6], in test [7] and in test [8] was inactive.

As for `COC(=O)c1cccc(CNCc2cccc(-c3cccc(-c4nc5ccc(C(F)(F)F)cc5[nH]4)c3)c2)c1`, the values for the growth inhibition in test [1] and in test [4] were 69% (active) and 102% (active), respectively. Moreover, the inhibition is 7% in test [2] and 6% in test [3]. The result in test [5], in test [6], in test [7] and in test [8] was inactive.

Turning to `COc1cccc(-c2cccc(-c3ccc(NC(=O)c4ccc([N+](=O)[O-])o4)cc3)n2)c1`, the growth inhibition in test [1] is 94% (active); in test [4], 97% (active). Besides, the values for the inhibition in test [2] and in test [3] were 98% (active) and 6%, respectively. For the same molecule, the outcome in test [5], in test [6], in test [7] and in test [8] was inactive.

For the molecule `O[C@H](c1cc(C(F)(F)F)nc2c(C(F)(F)F)cccc12)[C@@H]1CCCCN1`, the growth inhibition in test [1] and in test [4] was 99% (active) each time. The inhibition in test [2] was 29%; in test [3], 7%. Moreover, the outcome in test [5], in test [6], in test [7] and in test [8] was inactive.

In the case of `Nc1ccc(-c2nc3c(ccc4ccccc43)[nH]2)cc1`, the growth inhibition in test [1] is 51% (active); in test [4] it was 84% (active). Further, the inhibition is -21% in test [2] and -1% in test [3]. Further, the outcome in test [5], in test [6], in test [7] and in test [8] was inactive.

Regarding `CCCNCc1ccc(-c2ccc(CN(Cc3ccc4c(c3)OCO4)C(=O)Cc3cccnc3)cc2)nc1`, the growth inhibition in test [1] is 53% (active); in test [4] it was 94% (active). The inhibition in test [2] is 16%; in test [3], 5%. Further, the result in test [5], in test [6], in test [7] and in test [8] was inactive.

For `O=C(NCc1ccccc1)c1ccc(C(=O)NCC2CNCCO2)cc1` (stereo not drawn), the growth inhibition was -1% in test [1] and 92% (active) in test [4]. In addition, the inhibition was 4% in test [2] and -4% in test [3]. Besides, the result in test [5], in test [6], in test [7] and in test [8] was inactive.

For the molecule `COc1ccc2nccc([C@@H](O)CN3CCC(NCc4cc5ccccc5[nH]c4=O)CC3)c2c1`, the figures for the growth inhibition in test [1] and in test [4] were -3% and 97% (active), respectively. In addition, the inhibition in test [2] was -6%; in test [3], 3%. In addition, the outcome in test [5], in test [6], in test [7] and in test [8] was inactive.

As for `Nn1c(=O)oc2ccc(Cl)cc2c1=O`, the growth inhibition in test [1] was 96% (active); in test [4], 97% (active). Further, the inhibition is 4% in test [2] and -5% in test [3]. For the same molecule, the outcome in test [5], in test [6], in test [7] and in test [8] was inactive.

Turning to `CC(=O)c1cccc2cc(C(=O)NC3CCC(CCN4CCc5ccc(C#N)cc5C4)CC3)[nH]c12` (stereo not drawn), the growth inhibition was 17% in test [1] and 100% (active) in test [4]. In addition, the figures for the inhibition in test [2] and in test [3] were 12% and -4%, respectively. Also, the result in test [5], in test [6], in test [7] and in test [8] was inactive.

As to `Oc1c(C(Nc2ccccn2)c2ccco2)cc(Cl)c2cccnc12` (stereo not drawn), the growth inhibition in test [1] is 65% (active); in test [4] it was 87% (active). The inhibition in test [2] is 41%; in test [3], 1%. Moreover, the result in test [5], in test [6], in test [7] and in test [8] was inactive.
